# From PubChem BioAssay (NCATS)
# “And” between values parts separate entries of the source, which are not always exact repeats. Equal entries are not always repeated. Inconclusive results are not listed. The source made the active and inactive calls. The call rests on the fitted dose curve; in most records, active means well fitted curve in the direction sought with a large enough effect; inconclusive means small, poorly fitted or top-dose-only effect, or another doubt; inactive means no such curve, though single readings can be large; an effect the other way counts as inactive or inconclusive.
# Legend:
# [1] = Viability qHTS for spleen associated tyrosine kinase inhibitor (SYKi) naive MV4-11 cells (AID 1963823); further: nearly all actives have a fitted effect of over 40% in size
# Outline: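 Cells: MV4-11, SYK inhibitor naive, 500 per well. Treatment: library compounds, 72 hr, 37 C, 5% CO2. Read-out: CellTiter-Glo luminescence after 10 min RT.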
# [2] = Cellular viability qHTS for adrenocortical cancer (ACC) cell line SW-13 (AID 1963989); conditions: SW-13 ACC cells viability, CellTiter-Glo, 48 h; activity (max response): hits give low values; further: nearly all actives have a fitted effect of over 65% in size;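 on activity (max response): cells grown in serum-free medium with ITS supplement; on the % scale 0 is the no-effect control and ±100 the full control effect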
# Outline: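 Viability was read as CellTiter-Glo luminescence after 48 h compound treatment (up to 46 uM final) of SW-13 cells grown serum-free; titration curves were fit with a four-parameter logistic model to give IC50 and efficacy.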
# [3] = Quantitative highthroughput screen to assess conditional lethalithy of NOMO1 cells grown in Human Plasma-Like Medium with dialyzed fetal bovine serum (HPLM+ds) (AID 1963878); further: nearly all actives have a fitted effect of over 35% in size
# Outline: (§1)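 Each medium arm—HPLM with 10% dialyzed FBS, or RPMI1640 with 5 mM glucose and 10% untreated or dialyzed FBS—was screened against an 11-point, 3-fold compound titration for 48 h at 37 °C, with CellTiter-Glo luminescence as endpoint.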
# [4] = Quantitative highthroughput screen to assess conditional lethalithy of P12 Ichikawa cells grown in Human Plasma-Like Medium with dialyzed fetal bovine serum (HPLM+ds) (AID 1963879); conditions: Potency: viability; further: nearly all actives have a fitted effect of over 35% in size; on Viability: series mostly up to about 46 µM
# Outline: as §1
# [5] = Quantitative highthroughput screen to assess conditional lethalithy of P12 Ichikawa cells grown in RPMI1640 with untreated serum (RPMI+s) (AID 1963881); conditions: Potency: viability; further: nearly all actives have a fitted effect of over 35% in size;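 on Viability: series mostly up to about 46 µM; 100% = DMSO wells and 0% = empty wells without cells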
# Outline: as §1
# [6] = Quantitative highthroughput screen to assess conditional lethalithy of SEM cells grown in RPMI1640 with unreated serum (RPMI+s) (AID 1963883); further: nearly all actives have a fitted effect of over 35% in size;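 on Viability: 100% = DMSO wells and 0% = empty wells without cells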
# Outline: as §1
# [7] = Quantitative highthroughput screen to assess conditional lethalithy of SEM cells grown in RPMI1640 with dialyzed fetal bovine serum (RPMI+ds) (AID 1963884); further: nearly all actives have a fitted effect of over 35% in size;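 on Viability: series mostly up to about 46 µM; 100% = DMSO control wells and 0% = empty wells without cells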
# Outline: as §1
# [8] = Cellular viability qHTS for adrenocortical cancer (ACC) cell line NCI-H295R (AID 1963990); further: nearly all actives have a fitted effect of over 60% in size
# Outline: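 CellTiter-Glo ATP luminescence, read 48 h after compound addition, measured viability of NCI-H295R adrenocortical cells grown serum-free with ITS. Final concentrations spanned up to 46 uM. Data normalized to DMSO and doxorubicin, fitted for IC50 and maximal response.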
# [9] = Quantitative highthroughput screen to assess conditional lethalithy of P12 Ichikawa cells grown in RPMI1640 with dialyzed fetal bovine serum (RPMI+ds) (AID 1963880); conditions: Potency: P12-Ichikawa viability; further: nearly all actives have a fitted effect of over 35% in size;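 on Viability: 100% = DMSO wells and 0% = empty wells on each plate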
# Outline: as §1
# [10] = Quantitative highthroughput screen to assess conditional lethalithy of SEM cells grown in Human Plasma-Like Medium with dialyzed fetal bovine serum (HPLM+ds) (AID 1963882); further: nearly all actives have a fitted effect of over 35% in size; on Viability: series mostly up to about 46 µM
# Outline: as §1
# [11] = Quantitative highthroughput screen to assess conditional lethalithy of NOMO1 cells grown in RPMI1640 with dialyzed fetal bovine serum (RPMI+ds) (AID 1963877); further: nearly all actives have a fitted effect of over 30% in size;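 on Viability: series mostly up to about 46 µM; 100% = DMSO control wells and 0% = empty wells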
# Outline: as §1
# Potency means the concentration at half of the fitted maximal effect.
compound,measurement,setting,value
Nc1nc(F)nc2c1ncn2C1OC(COP(=O)(O)O)C(O)C1O (stereo unspecified),Potency,[1],10.5 µM (active)
same,activity (max response),[2],-0.687% (inactive)
CN1CCN(c2ccc(-c3cccc(CN4CCOCC4)c3)cc2NC(=O)c2c[nH]c(=O)cc2C(F)(F)F)CC1,Potency,[1],inactive
same,activity (max response),[2],-3.17% (inactive)
O=C(O)c1ccc(CCCc2ccc(OCCc3ccc(F)cc3)cc2)o1,Potency,[1],5.17 µM (active)
same,Potency,[2],17.8 µM (active)
O=C1OCCN1/N=C/c1ccc([N+](=O)[O-])o1,Potency,[1],inactive
same,activity (max response),[2],-0.921% (inactive)
O=C(Nc1nnc(-c2ccco2)o1)c1cc(-c2ccccc2)nc2ccccc12,Potency,[1],13.2 µM (active)
same,Potency,[3],5.9 µM (active)
same,Potency,[4],4.69 µM (active)
same,Potency,[5],26.4 µM (active)
same,Potency,[6],4.69 µM (active)
same,Potency,[7],20.9 µM (active)
same,Potency,[2],20 µM (active)
same,Potency,[8],10 µM (active)
COc1cc(C)c(Cc2cnc(N)nc2N)cc1OC,Potency,[1],inactive
same,activity (max response),[2],-2.95% (inactive)
NC(=O)c1ccc2[nH]ccc2c1,Potency,[1],inactive
same,Potency,[7],18.7 µM (active)
same,activity (max response),[2],-8.13% (inactive)
same,Potency,[8],inactive
CC(=O)OC[C@@H]1O[C@@H](n2ccc(=O)[nH]c2=O)[C@H](OC(C)=O)[C@H]1OC(C)=O,Potency,[1],inactive
same,Potency,[9],inactive
same,Potency,[5],inactive
same,Potency,[10],inactive
same,Potency,[7],inactive
same,activity (max response),[2],-1.19% (inactive)
same,Potency,[8],inactive
CCCC(=O)OCOC(=O)C1=C(C)NC(C)=C(C(=O)OC)C1c1cccc(Cl)c1Cl (stereo unspecified),Potency,[1],inactive
same,activity (max response),[2],6.2% (inactive)
O=C(Nc1nc2cccc(-c3ccc(CN4CCS(=O)(=O)CC4)cc3)n2n1)C1CC1,Potency,[1],2.59 µM (active) and 5.25 µM (active)
same,Potency,[3],23.5 µM (active)
same,Potency,[2],25.1 µM (active)
same,Potency,[8],28.2 µM (active)
CN(C)C(=O)C(CCN1CCC(O)(c2ccc(Cl)cc2)CC1)(c1ccccc1)c1ccccc1,Potency,[1],16.8 µM (active) and 14.8 µM (active)
same,Potency,[11],20.9 µM (active)
same,Potency,[2],5.17 µM (active)
same,Potency,[8],1.84 µM (active) and 28.2 µM (active)
COc1ccc(OC)c(-c2nnc3ccc(-c4ccc(OC)c(O[C@@H]5CCOC5)c4)nn23)c1,Potency,[1],2.63 µM (active)
same,Potency,[11],inactive
same,Potency,[4],inactive
same,Potency,[7],inactive
same,Potency,[2],5.01 µM (active)
same,Potency,[8],0.501 µM (active)
c1ccc(CC2=NCCN2)cc1,Potency,[1],inactive
same,activity (max response),[2],-11.9% (inactive)
COC(=O)C1=C(C)NC(c2ncc(F)cc2F)=N[C@H]1c1ccc(F)cc1Cl,Potency,[1],20.9 µM (active)
same,activity (max response),[2],-9.49% (inactive)
C#C[C@]1(O)CC[C@H]2[C@@H]3CCC4=CC(=O)CC[C@@H]4[C@H]3CC[C@@]21C,Potency,[1],inactive
same,activity (max response),[2],2.7% (inactive)
COc1ccc(S(=O)(=O)Nc2cc(-c3c(O)ccc4ccccc34)c(O)c3ccccc23)cc1,Potency,[1],1.18 µM (active)
same,Potency,[3],20.9 µM (active)
same,Potency,[4],16.6 µM (active)
same,Potency,[9],18.7 µM (active)
same,Potency,[5],20.9 µM (active)
same,Potency,[10],14.8 µM (active)
same,Potency,[6],7.43 µM (active)
same,Potency,[7],14.8 µM (active)
same,Potency,[8],28.2 µM (active)
CCC(CC)CC1(C(=O)Nc2ccccc2SC(=O)C(C)C)CCCCC1,Potency,[1],inactive
same,activity (max response),[2],9.72% (inactive)
COc1ccc(CCN(C)CCCOc2ccc(S(=O)(=O)c3[nH]c4ccccc4c3C(C)C)cc2)cc1OC,Potency,[1],7.42 µM (active)
same,Potency,[4],inactive
same,Potency,[2],28.2 µM (active)
same,Potency,[8],11.2 µM (active)
CC1(C)CCC(C)(C)c2cc(NC(=O)c3ccc(C(=O)O)cc3)ccc21,Potency,[1],inactive
same,Potency,[11],inactive
same,Potency,[4],inactive
same,Potency,[5],inactive
same,Potency,[10],inactive
same,Potency,[6],inactive
same,Potency,[7],inactive
same,activity (max response),[2],-9.24% (inactive)
same,Potency,[8],inactive
CC(C)NCC(O)COc1cccc2[nH]ccc12 (stereo unspecified),Potency,[1],inactive
same,activity (max response),[2],-13.8% (inactive)
Cn1cc[nH]c1=S,Potency,[1],inactive
same,activity (max response),[2],12% (inactive)
Cc1[nH]nc(C(F)(F)F)c1Cc1sc2c(c1C(=O)N1C[C@](C)(O)CO1)c(=O)n(C)c(=O)n2C(C)C,Potency,[1],inactive
same,activity (max response),[2],14.8% (inactive)
Cc1cc(C)c(S(=O)(=O)N(CCc2cccc(Br)c2)Cc2ccc(-c3cccc(S(C)(=O)=O)c3)cc2)c(C)c1,Potency,[1],inactive
same,activity (max response),[2],-27.1% (inactive)
C[C@]1(c2nc3c(C(N)=O)cccc3[nH]2)CCCN1,Potency,[1],inactive
same,Potency,[4],inactive
same,Potency,[10],inactive
same,activity (max response),[2],7.65% (inactive)
same,Potency,[8],inactive
CCCCCCCC/C=C\CCCCCCCC(=O)NCc1ccc(O)c(OC)c1,Potency,[1],inactive
same,Potency,[2],3.26 µM (active)
CN(C)c1ccc2cc(C(=O)N[C@@H](CCCN=C(N)CCl)C(=O)NCc3ccccc3)ccc2c1,Potency,[1],5.25 µM (active)
same,Potency,[3],23.5 µM (active)
same,Potency,[6],26.4 µM (active)
same,Potency,[7],26.4 µM (active)
same,activity (max response),[2],-6.76% (inactive)
same,Potency,[8],inactive
